Measurements reported in PubChem BioAssay (NCATS).
Records with an inconclusive call do not appear. Activity calls are given as the source filed them. Calls follow the shape of the dose curve; as a rule, active = well fitted inhibition curve with a large enough effect; inconclusive = small, poorly fitted or top-dose-only effect; inactive = no such curve, though single readings can be large or run the other way.

system: Zika virus NS2B-NS3 protease (unlinked complex); test: Primary screen GU Rhodamine qHTS for Zika virus inhibitors: Unlinked NS2B-NS3 protease assay (AID 1347159); conditions: Recombinant ZIKV NS2B-NS3 protease, Rhodamine110 substrate fluorescence; series mostly up to 107 µM; activity change, negative = inhibition: at the top concentration; also: nearly all actives have a fitted effect of over 60% in size; also: potency is read from the fitted curve at half-maximal effect
In short: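 Noncovalent NS2B hydrophilic domain–NS3 protease domain complex (25 nM) preincubated 15 min at room temperature with compounds (up to 114 microM) in 10 mM Tris-HCl pH 8.0, 0.01% Tween 20; 1.5 microM Rhodamine110 substrate added, fluorescence change over 15 min fitted to Hill equation.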
% is scaled to controls: 0 for no effect and ±100 for the full control effect.

Compound | activity change, negative = inhibition | Potency
CC(C)(O)c1ccn2c(-c3ccc(F)c(-c4ccc(F)cc4C#N)c3)cnc2c1F | -28.8% (inactive) | –
O=C(Nc1ccc2[nH]c(=O)oc2c1)C(=O)N1CCC(Cc2ccc(F)cc2)CC1 | -27.4% (inactive) | –
Cn1ncc(Cl)c1-c1cc(C(=O)NC(CN)Cc2ccc(F)c(F)c2)oc1Cl (stereo not drawn) | 123% (inactive) | –
Cn1ncc2cc(-c3cnc(N)c(Cl)c3N3CCC4(CCNC4=O)CC3)ccc21 | 0.602% (inactive) | –
C=C1C(=O)OC2C3=C(C)C(=O)CC3C(C)CC(O)C12 (stereo not drawn) | -25.4% (inactive) | –
COc1ccc(NC(=O)c2ccc(C(=N)N(C)C)cc2)c(C(=O)Nc2ccc(Cl)cn2)c1 | -20.9% (inactive) | –
CCN(Cc1cc(Nc2nc(C)cn3c(-c4cn[nH]c4)cnc23)sn1)C(C)(C)CO | 47.2% (inactive) | –
C=CS(=O)(=O)NC1CCN(C(=O)CNc2cc(I)c(Cl)cc2OC)CC1 | 25.4% (inactive) | –
CC(=O)OC1C(=O)C2C3OCC4=C3[C@@](C)(CC[C@@H]4O)CC[C@]2(C)[C@H]1C(C)C (stereo partly drawn) | -27.3% (inactive) | –
COc1cc(-c2nc(N[C@H](CO)Cc3ccccc3)ccc2C(=O)NCCOc2ccccc2)cc(OC)c1OC | 6.2% (inactive) | –
O=C(c1ccc(Cl)cc1)N1CCN(c2ccnc3cc(Cl)ccc23)CC1 | 0% (inactive) | –
CO[C@H]1[C@@H](O)[C@H](O[C@H]2CC[C@@]3(C)C(CCC4C3CC[C@]35COC6(COC(=O)C6)C3CCC45O)C2)O[C@@H](C)[C@@H]1OC1OC(CO)C(OC2OC(CO)C(O)C(O)C2O)C(O)C1O (stereo partly drawn) | 25.2% [at 32.5 µM] (inactive) | –
C=C(COC(=O)C(O)C(O)CN)C12OC1C1(C)C(=CC2=O)C(O)C(O)CC1C (stereo not drawn) | 83.1% (inactive) | –
C=CC(=O)Nc1ccc2ncnc(Nc3cccc(Br)c3)c2c1 | – | 44.7 µM (active)
O=C(N[C@@H]1CCCc2c1cnn2-c1ccc(F)cc1F)c1ccccn1 | 0% (inactive) | –
CCCCCCCCn1cc(CN(CC)CC)c2cc(-c3cnc(N)nc3)ccc21 | -27.5% (inactive) | –
C[C@H](Nc1cc2c(-c3ccc4c(c3)OCO4)noc2cn1)c1ccccc1 | -15.9% (inactive) | –
Cc1ccc(N2CCN(CCC3NC(=O)c4ccccc43)CC2)cc1C (stereo not drawn) | 54.8% (inactive) | –
Cn1ncc(Cl)c1-c1cc(C(=O)N[C@H](CN)Cc2ccc(F)c(F)c2)oc1Cl | 168% (inactive) | –
O=S1(=O)CCN(Cc2cc(NCC3CCOCC3)c3[nH]c(-c4ccccc4)cc3c2)CC1 | 37.7% (inactive) | –

Compound | activity change, negative = inhibition | Potency
CC1(C)CCCC2(C)C1C(=O)C=C(C(=O)O)C2(O)C(=O)O (stereo not drawn) | -27% (inactive) | –
C=C1CC[C@@H]2[C@](C)(CO)[C@H](O)CC[C@@]2(C)[C@@H]1C/C=C1/C(=O)OCC1O (stereo partly drawn) | 12.5% (inactive) | –
CCCNCCc1ccc(NS(=O)(=O)c2ccc(OC(F)(F)F)cc2)cc1 | 27.1% (inactive) | –
CC(C)(C)OC(=O)c1ncn2c1C(C)(C)Nc1ccccc1-2 | 5.07% (inactive) | –
CN(C)CCN(Cc1ccccc1)C(=O)c1cc(-c2ccc(F)cc2)n2nc(C(C)(C)C)cc2n1 | 136% (inactive) | –
Cc1nc(C#Cc2ccnc(Cl)c2)c(C)n1-c1ccc(F)cc1 | -8.54% (inactive) | –
CC(=O)c1c(C)cc2cccc(O)c2c1O[C@@H]1O[C@H](CO)[C@@H](O)[C@H](O)[C@H]1O | -10.9% (inactive) | –
C[C@H](Oc1cc(-n2cnc3ccc(CN4CCN(C)CC4)cc32)sc1C(N)=O)c1ccccc1C(F)(F)F | 60% (inactive) | –
CCn1c(=O)c(-c2ccc(Cl)cc2Cl)cc2cnc(Nc3ccc(N4CCNCC4)c(F)c3)nc21 | -44.8% (inactive) | –
CCOc1cc(C(C)(C)C)ccc1C1=N[C@@](C)(c2ccc(Cl)cc2)[C@@](C)(c2ccc(Cl)cc2)N1C(=O)N1CCN(CC(=O)N2CCOCC2)CC1 | -16.1% (inactive) | –
O=C(Nc1ccc(Cl)cc1)c1ccccc1NCc1ccncc1 | 17.2% (inactive) | –
CCN(CC)CCCCCCNc1cc(OC)cc2c(C)ccnc12 | 11.9% (inactive) | –
Cn1c(CO)c(-c2ccccc2)c2cc([N+](=O)[O-])ccc21 | 9.22% (inactive) | –
C=CC(=O)N1CCCN(c2cc(NCCC(=O)O)nc(-c3ccccn3)n2)CC1 | -14.9% (inactive) | –
Cc1nc(NC(=O)N2CCCC2C(N)=O)sc1-c1ccnc(C(C)(C)C(F)(F)F)c1 (stereo not drawn) | -3.54% (inactive) | –
C=C1C(OC2OC(CO)C(O)C(O)C2O)CC2C(C)(C)C(O)CCC2(C)C1CC/C(C)=C\COC(=O)CC(=O)O (stereo not drawn) | 1.17% [at 32.5 µM] (inactive) | –
Cn1cc(-c2ccc(F)c(C(F)(F)F)c2)nc1C1CCN(c2ncnc3[nH]ncc23)CC1 | -19.2% [at 57.1 µM] (inactive) | –
O=C(OC1CN2CCC1CC2)N1CCc2ccccc2C1c1ccccc1 (stereo not drawn) | 46.5% (inactive) | –
O=C(Nc1cnc(Cl)nc1)c1ccc(F)c(F)c1 | 10.1% (inactive) | –

system: Zika virus NS2B-NS3 protease (linked construct); test: Primary screen NINDS Rhodamine qHTS for Zika virus inhibitors (AID 1347160); conditions: purified NS2B-NS3 protease, Rhodamine110 substrate fluorescence; series mostly up to 57.1 µM; activity change, negative = inhibition: at the top concentration; also: nearly all actives have a fitted effect of over 55% in size
In short: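 Purified linked NS2B-NS3 protease (NS2B hydrophilic domain joined to NS3 protease by flexible linker), 25 nM in 10 mM Tris-HCl pH 8.0, 0.01% Tween 20. Compounds titrated, 15 min preincubation at room temperature; 1.5 microM Rhodamine110 substrate, FITC fluorescence change over 15 min.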

Compound | activity change, negative = inhibition | outcome
CC(C)(O)c1ccn2c(-c3ccc(F)c(-c4ccc(F)cc4C#N)c3)cnc2c1F | 49.4% (inactive) | –
O=C(Nc1ccc2[nH]c(=O)oc2c1)C(=O)N1CCC(Cc2ccc(F)cc2)CC1 | -1.54% (inactive) | –
Cn1ncc(Cl)c1-c1cc(C(=O)NC(CN)Cc2ccc(F)c(F)c2)oc1Cl (stereo not drawn) | 122% (inactive) | –
Cn1ncc2cc(-c3cnc(N)c(Cl)c3N3CCC4(CCNC4=O)CC3)ccc21 | 24.3% (inactive) | –
C=C1C(=O)OC2C3=C(C)C(=O)CC3C(C)CC(O)C12 (stereo not drawn) | -5.1% (inactive) | –
COc1ccc(NC(=O)c2ccc(C(=N)N(C)C)cc2)c(C(=O)Nc2ccc(Cl)cn2)c1 | 51.2% (inactive) | –
CCN(Cc1cc(Nc2nc(C)cn3c(-c4cn[nH]c4)cnc23)sn1)C(C)(C)CO | 39.5% (inactive) | –
C=CS(=O)(=O)NC1CCN(C(=O)CNc2cc(I)c(Cl)cc2OC)CC1 | 12.8% (inactive) | –
CC(=O)OC1C(=O)C2C3OCC4=C3[C@@](C)(CC[C@@H]4O)CC[C@]2(C)[C@H]1C(C)C (stereo partly drawn) | -5.54% [at 33.1 µM] (inactive) | –
COc1cc(-c2nc(N[C@H](CO)Cc3ccccc3)ccc2C(=O)NCCOc2ccccc2)cc(OC)c1OC | 17% (inactive) | –
O=C(c1ccc(Cl)cc1)N1CCN(c2ccnc3cc(Cl)ccc23)CC1 | 15.5% (inactive) | –
CO[C@H]1[C@@H](O)[C@H](O[C@H]2CC[C@@]3(C)C(CCC4C3CC[C@]35COC6(COC(=O)C6)C3CCC45O)C2)O[C@@H](C)[C@@H]1OC1OC(CO)C(OC2OC(CO)C(O)C(O)C2O)C(O)C1O (stereo partly drawn) | – | inactive [at 15.1 µM]
C=C(COC(=O)C(O)C(O)CN)C12OC1C1(C)C(=CC2=O)C(O)C(O)CC1C (stereo not drawn) | 53% [at 33.1 µM] (inactive) | –
C=CC(=O)Nc1ccc2ncnc(Nc3cccc(Br)c3)c2c1 | -13.4% (inactive) | –
O=C(N[C@@H]1CCCc2c1cnn2-c1ccc(F)cc1F)c1ccccn1 | -2.16% (inactive) | –
CCCCCCCCn1cc(CN(CC)CC)c2cc(-c3cnc(N)nc3)ccc21 | 205% (inactive) | –
C[C@H](Nc1cc2c(-c3ccc4c(c3)OCO4)noc2cn1)c1ccccc1 | – | inactive
Cc1ccc(N2CCN(CCC3NC(=O)c4ccccc43)CC2)cc1C (stereo not drawn) | -11.8% (inactive) | –
Cn1ncc(Cl)c1-c1cc(C(=O)N[C@H](CN)Cc2ccc(F)c(F)c2)oc1Cl | 86.6% (inactive) | –
O=S1(=O)CCN(Cc2cc(NCC3CCOCC3)c3[nH]c(-c4ccccc4)cc3c2)CC1 | – | inactive

Compound | activity change, negative = inhibition | outcome
CC1(C)CCCC2(C)C1C(=O)C=C(C(=O)O)C2(O)C(=O)O (stereo not drawn) | -18.6% (inactive) | –
C=C1CC[C@@H]2[C@](C)(CO)[C@H](O)CC[C@@]2(C)[C@@H]1C/C=C1/C(=O)OCC1O (stereo partly drawn) | 20.6% (inactive) | –
CCCNCCc1ccc(NS(=O)(=O)c2ccc(OC(F)(F)F)cc2)cc1 | – | inactive; activator
CC(C)(C)OC(=O)c1ncn2c1C(C)(C)Nc1ccccc1-2 | 14.7% (inactive) | –
CN(C)CCN(Cc1ccccc1)C(=O)c1cc(-c2ccc(F)cc2)n2nc(C(C)(C)C)cc2n1 | – | inactive
Cc1nc(C#Cc2ccnc(Cl)c2)c(C)n1-c1ccc(F)cc1 | 15.6% (inactive) | –
CC(=O)c1c(C)cc2cccc(O)c2c1O[C@@H]1O[C@H](CO)[C@@H](O)[C@H](O)[C@H]1O | – | inactive [at 33.1 µM]
C[C@H](Oc1cc(-n2cnc3ccc(CN4CCN(C)CC4)cc32)sc1C(N)=O)c1ccccc1C(F)(F)F | 76% (inactive) | –
CCn1c(=O)c(-c2ccc(Cl)cc2Cl)cc2cnc(Nc3ccc(N4CCNCC4)c(F)c3)nc21 | 42.6% (inactive) | –
CCOc1cc(C(C)(C)C)ccc1C1=N[C@@](C)(c2ccc(Cl)cc2)[C@@](C)(c2ccc(Cl)cc2)N1C(=O)N1CCN(CC(=O)N2CCOCC2)CC1 | 0.162% [at 33.1 µM] (inactive) | –
O=C(Nc1ccc(Cl)cc1)c1ccccc1NCc1ccncc1 | – | inactive
CCN(CC)CCCCCCNc1cc(OC)cc2c(C)ccnc12 | 11.9% (inactive) | –
Cn1c(CO)c(-c2ccccc2)c2cc([N+](=O)[O-])ccc21 | – | inactive
C=CC(=O)N1CCCN(c2cc(NCCC(=O)O)nc(-c3ccccn3)n2)CC1 | 8.41% (inactive) | –
Cc1nc(NC(=O)N2CCCC2C(N)=O)sc1-c1ccnc(C(C)(C)C(F)(F)F)c1 (stereo not drawn) | 12.7% (inactive) | –
C=C1C(OC2OC(CO)C(O)C(O)C2O)CC2C(C)(C)C(O)CCC2(C)C1CC/C(C)=C\COC(=O)CC(=O)O (stereo not drawn) | -0.312% [at 15.1 µM] (inactive) | –
Cn1cc(-c2ccc(F)c(C(F)(F)F)c2)nc1C1CCN(c2ncnc3[nH]ncc23)CC1 | 16.8% [at 33.1 µM] (inactive) | –
O=C(OC1CN2CCC1CC2)N1CCc2ccccc2C1c1ccccc1 (stereo not drawn) | 88.1% (inactive) | –
O=C(Nc1cnc(Cl)nc1)c1ccc(F)c(F)c1 | – | inactive
